From PubChem
In the library only some 6.8% were active in any assay of this set; here they are far more common.
C diff growth: blocks growth of Clostridium difficile | Clostridium difficile clinical isolate growth, OD600, 24 h; active compounds read low | growth activity, negative = inhibition, % at 16 µg/mL (by protocol) | actives 0.25% (n = 86,000) | AID 1259249;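 active means mean growth activity at or below -80% and every replicate also at or below -80%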
Tcruzi prolif: inhibitors of T. cruzi proliferation. actives 5.9% (n = 77,000). T. cruzi beta-gal in NIH3T3, GalScreen luminescence, 90 h. inhibition, % at 8.34 µM;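 active means mean inhibition above about 93%, with at least 55% of replicates each passing it, limit read from the data, passing the limit was not always enough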
Pf Dd2 inh: inhibitors of Plasmodium falciparum Dd2 growth; AID 1159554; actives 2.3% (n = 94,000); P. falciparum Dd2 growth, SYBR Green, 72 h; active compounds read low; activity change, % at 10 µM; in the data active means activity change below about -80%
Numbers stand for hits; – = inactive; ? = inconclusive; · = no result given.

SMILES	C diff growth	Tcruzi prolif	Pf Dd2 inh
COc1ccc(CN(C)C[C@@H]2Oc3ccc(NS(=O)(=O)c4cn(C)cn4)cc3CC(=O)N([C@H](C)CO)C[C@H]2C)cc1	–	–	–
Cc1cccc(S(=O)(=O)N2CCCCN3[C@@H](CO)[C@@H](c4ccc(-c5cccnc5)cc4)[C@@H]3C2)c1	–	–	–
COc1ccc2c3c(n(C)c2c1)[C@@H](CO)N(C(=O)c1ccc(F)cc1)CC31CCN(C(=O)c2ccc(F)cc2)CC1	–	·	-86
CO[C@H]1CN(C)C(=O)c2cc(NS(=O)(=O)c3c(C)noc3C)ccc2OC[C@H](C)NC[C@H]1C	·	–	–
C[C@H](CO)N1C[C@H](C)[C@H](CN(C)C(=O)Nc2cccc3ccccc23)Oc2ccc(NC(=O)CCCN(C)C)cc2C1=O	–	·	–
CCC(=O)N1C[C@@H](C)[C@@H](OC)CN(C)C(=O)c2cc(NC(=O)Nc3cccc(F)c3)ccc2OC[C@H]1C	·	–	–
COc1ccc2c3c([nH]c2c1)[C@@H](CO)N(Cc1ccc(Cl)cc1)CC31CN(S(C)(=O)=O)C1	–	·	–
Cc1noc(C)c1NC(=O)N[C@H]1C=C[C@H](CC(=O)N2CCCCC2)O[C@@H]1CO	–	–	–
Cc1noc(C)c1S(=O)(=O)Nc1ccc2c(c1)CC(=O)N([C@H](C)CO)C[C@H](C)[C@@H](CN(C)S(=O)(=O)c1ccc(Cl)cc1)O2	–	–	–
COc1ccc(S(=O)(=O)N(C)C[C@H]2OCCCC[C@H](C)Oc3ccc(NC(=O)Nc4ccc(F)cc4)cc3C(=O)N([C@H](C)CO)C[C@H]2C)cc1	–	–	-80.6
COc1ccc(-c2cnc3c(c2)C(=O)N([C@@H](C)CO)C[C@H](C)[C@H](CN(C)C(=O)CN(C)C)O3)cc1	–	–	–
C[C@@H]1CN([C@H](C)CO)C(=O)c2cccc(NC(=O)CCCCCC(=O)Nc3ccccc3N)c2O[C@@H]1CN(C)C(=O)Nc1ccc(C(F)(F)F)cc1	–	·	-88.0
COc1ccc2c3c([nH]c2c1)[C@H](CO)N(Cc1nccs1)CC31CN(Cc2cccnc2)C1	–	·	-88
O=C(c1cccc(F)c1)N1CC(=O)N2[C@@H](CO)[C@H](c3ccc(/C=C/c4ccccc4)cc3)[C@@H]2C1	–	·	–
C[C@@H]1CCCCO[C@H](CN(C)C(=O)Nc2cccc3ccccc23)[C@@H](C)CN([C@H](C)CO)C(=O)c2cc(NS(=O)(=O)c3ccc(Cl)cc3)ccc2O1	–	–	–
Cc1noc(C)c1NC(=O)N(C)C[C@H]1Oc2c(NS(=O)(=O)c3cn(C)cn3)cccc2C(=O)N([C@@H](C)CO)C[C@@H]1C	–	–	–
FC(F)(F)c1cccc(CN2[C@@H]3CNC[C@H]2[C@@H]3c2ccc(-c3cccnc3)cc2)c1	–	·	-84
C[C@@H]1CN([C@@H](C)CO)C(=O)c2cc(NS(=O)(=O)c3cccs3)ccc2O[C@@H](C)CCCCO[C@@H]1CN(C)C(=O)Nc1cccc2ccccc12	–	–	?
C[C@@H]1CCCCO[C@@H](CN(C)Cc2ccc(Cl)c(Cl)c2)[C@@H](C)CN([C@H](C)CO)C(=O)c2cc(NC(=O)c3ccncc3)ccc2O1	–	–	–
C[C@@H]1CN([C@H](C)CO)S(=O)(=O)c2ccc(C#CCN(C)C)cc2O[C@H]1CN(C)C(=O)c1ccccc1F	–	–	–
CC(C)CC#Cc1cnc2c(c1)C(=O)N([C@@H](C)CO)C[C@@H](C)[C@@H](CN(C)S(=O)(=O)c1ccccc1)O2	–	–	–
C[C@@H]1CN([C@@H](C)CO)C(=O)c2cc(NC(=O)Nc3ccccc3)ccc2O[C@@H](C)CCCCO[C@@H]1CN(C)C(=O)C1CCCCC1	–	–	-84
CC(C)NC(=O)N1CCCCN2[C@@H](CO)[C@@H](c3ccc(C#Cc4ccccc4F)cc3)[C@@H]2C1	–	–	–
CCC(=O)N1CC2(CCN(C(=O)Nc3ccc(F)cc3)CC2)c2c([nH]c3cc(OC)ccc23)[C@H]1CO	–	·	-84
C[C@@H]1CN([C@H](C)CO)S(=O)(=O)c2ccc(C#CCN(C)C)cc2O[C@@H]1CN(C)C(=O)c1ccccc1F	–	–	–
SMILES	C diff growth	Tcruzi prolif	Pf Dd2 inh
CC(C)CC#Cc1ccc2c(c1)O[C@@H](CN(C)Cc1ccccc1)[C@H](C)CN([C@H](C)CO)S2(=O)=O	·	–	–
COc1ccc(S(=O)(=O)N(C)C[C@H]2OCCCC[C@H](C)Oc3ccc(NC(=O)NC4CCCCC4)cc3C(=O)N([C@H](C)CO)C[C@H]2C)cc1	–	–	-86
COc1ccc(C#Cc2ccc([C@@H]3[C@@H](CO)N4CCCCN(Cc5ccccc5F)C[C@H]34)cc2)cc1	-97	–	–
C[C@@H]1CN([C@@H](C)CO)C(=O)Cc2cc(NS(=O)(=O)c3cn(C)cn3)ccc2O[C@H]1CN(C)Cc1ccncc1	–	·	–
CCCC(=O)Nc1ccc2c(c1)OC[C@@H](C)N(Cc1cccc(F)c1)C[C@@H](C)[C@H](OC)CN(C)C2=O	·	–	-87
CCC(=O)N1CC(=O)N2[C@@H](CO)[C@H](c3ccc(C#CCc4ccccc4)cc3)[C@@H]2C1	–	·	-84.5
COc1ccccc1C#Cc1ccc([C@@H]2[C@@H](CO)N3CCCCN(C(=O)C4CC4)C[C@H]23)cc1	–	–	–
C[C@@H]1CCCCO[C@@H](CN(C)S(=O)(=O)c2ccc(F)cc2)[C@@H](C)CN([C@@H](C)CO)C(=O)c2cc(NS(=O)(=O)c3ccc(F)cc3)ccc2O1	–	–	–
CCCC(=O)N1CCC2(CC1)CN(Cc1ccccc1F)[C@@H](CO)c1c2c2ccc(OC)cc2n1C	–	·	-82.8
C[C@@H]1CN([C@@H](C)CO)C(=O)Cc2cc(NS(=O)(=O)c3ccccc3)ccc2O[C@H]1CN(C)CC1CC1	–	–	–
C[C@H]1CN([C@@H](C)CO)C(=O)c2ccccc2-c2ccccc2CO[C@H]1CN(C)C(=O)c1cc(Cl)cc(Cl)c1	–	·	-83
C[C@@H]1CCCCO[C@@H](CN(C)Cc2ccc(C(=O)Nc3ccccc3N)cc2)[C@@H](C)CN([C@H](C)CO)C(=O)c2cc(NC(=O)c3ccncc3)ccc2O1	–	·	-85.5
O=C(c1ccc2c(c1)OCO2)N1C[C@H]2[C@@H](c3ccccc31)[C@@H](CO)N2Cc1ccccc1Cl	–	–	–
COc1ccc(NC(=O)Nc2cccc3c2O[C@H](CN(C)Cc2ccc(C(=O)Nc4ccccc4N)cc2)[C@H](C)CN([C@@H](C)CO)C3=O)cc1	–	·	-94
COc1ccc(-c2ccc3c(c2)O[C@@H](CN(C)CC2CCOCC2)[C@@H](C)CN([C@H](C)CO)S3(=O)=O)cc1	–	–	–
Cc1noc(C)c1S(=O)(=O)Nc1ccc2c(c1)CC(=O)N([C@@H](C)CO)C[C@H](C)[C@@H](CN(C)C(=O)Nc1ccc(F)cc1)O2	–	–	–
COc1ccc2c3c([nH]c2c1)[C@H](CO)N(Cc1ccc(Cl)cc1)CC31CCN(Cc2nccs2)CC1	–	·	-93
CN(C)C(=O)C[C@H]1CC[C@@H]2[C@H](COc3ccc(NC(=O)C4CCCC4)cc3C(=O)N2C)O1	–	·	–
C[C@H]1CN([C@@H](C)CO)C(=O)c2cccc(N(C)C)c2O[C@@H]1CN(C)C(=O)Nc1ccc(C(F)(F)F)cc1	–	–	–
O=C(C[C@H]1CC[C@H]2[C@@H](COC[C@@H](O)CN2S(=O)(=O)c2ccccc2)O1)Nc1ccc(-c2ccccc2)cc1	·	–	–
C[C@@H]1CN([C@@H](C)CO)C(=O)c2cccc(NC(=O)Nc3cccc4ccccc34)c2O[C@H]1CN(C)C(=O)NC1CCCCC1	·	–	-89.2
COc1cccc(S(=O)(=O)N2CCCCN3[C@@H](CO)[C@@H](c4ccc(-c5cccnc5)cc4)[C@@H]3C2)c1	–	–	–
C[C@H](CO)N1C[C@H](C)[C@@H](CN(C)S(=O)(=O)c2ccccc2)OCCCC[C@H](C)Oc2ccc(NC(=O)Nc3ccc(C(F)(F)F)cc3)cc2C1=O	–	–	–
